Measurements reported in PubChem BioAssay AID2108 (National Center for Advancing Translational Sciences (NCATS), 2009).
Records with an inconclusive call do not appear. Active and inactive are the calls of the source. Calls follow the shape of the dose curve; as a rule, active = well fitted curve in the direction sought with a large enough effect; inconclusive = small, poorly fitted or top-dose-only effect, or effect the other way, or another doubt; inactive = no such curve, though single readings can be large or run the other way.

Target: Alpha-galactosidase A (Homo sapiens) (UniProt P06280)
Assay: Confirmation of Inhibitors of Human alpha-Galactosidase Using Spleen Homogenate; also: 0% is about no effect
Details: alpha-galactosidase enzyme activity; series mostly up to 56.2 µM; activity change: at the top concentration
Outline: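 AC50 values come from Hill-equation fits of normalised 4-methylumbelliferone fluorescence (365/440 nm, read after NaOH/glycine stop). Enzyme source: spleen homogenate; substrate 1 mM final; pH 5.0 citrate buffer; 40 min at 37C; compound titration 0.5 nM–58 uM.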

Alpha-galactosidase A (Homo sapiens), sequence (P06280 32-429 limits assumed): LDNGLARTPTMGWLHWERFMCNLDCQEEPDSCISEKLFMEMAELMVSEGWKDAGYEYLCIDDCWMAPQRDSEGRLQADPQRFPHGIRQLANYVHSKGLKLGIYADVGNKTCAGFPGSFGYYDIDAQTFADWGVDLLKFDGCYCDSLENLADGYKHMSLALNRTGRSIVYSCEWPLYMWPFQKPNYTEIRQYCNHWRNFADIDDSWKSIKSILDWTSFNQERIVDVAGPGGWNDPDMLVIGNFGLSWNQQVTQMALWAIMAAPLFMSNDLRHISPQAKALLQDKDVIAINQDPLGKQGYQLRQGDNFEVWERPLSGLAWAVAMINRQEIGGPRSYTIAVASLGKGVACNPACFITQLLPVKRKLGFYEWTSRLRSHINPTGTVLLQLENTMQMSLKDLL

Activity change, inactive:
CCCCN1C[C@H](O)[C@@H](O)[C@H](O)[C@H]1CO -5.54%
O=C(c1ccccc1)N1CCN(C(=O)c2ccccc2)CC1 10.9%
COc1ccc(Cc2nnc(NC(=O)CSc3ccc(Cl)cc3)s2)cc1 1.59%
COc1ccc(/C=C(/NC(=O)c2ccccc2)C(=O)NC(Cc2c[nH]c3ccccc23)C(=O)O)cc1 (configuration not stated) -6.83%
CC(=O)N1CCN(c2ccc(NCc3ccc(C(C)C)cc3)cc2)CC1 -2.87%
COc1cccc(NC(=S)NCc2ccc3c(c2)cc(C)n3C)c1 -0.234%
COC(=O)CSc1ccc(C#N)c(SCC(=O)OC)c1 7.51% [at 23.6 µM]
Cc1cccc(NC(=O)c2nc[nH]c2C(=O)N[C@@H](CCCCNC(=O)OC(C)(C)C)C(=O)OC(C)(C)C)c1 -3.5%
CCOC(=O)c1c(-c2ccc(-c3ccccc3)cc2)csc1NC(=O)CCN1CCOCC1 6.65%
COc1cc(CNc2ccc(N3CCCC3)cc2)ccc1OCc1ccccc1F -3.03%
N#Cc1ccc(S(=O)(=O)N2CCOCC2)cc1 7.99%
COc1cc(NC(=O)CN2CCN(c3ccccc3F)CC2)c(C)cc1[N+](=O)[O-] 1.56% [at 23.6 µM]
CC1(C)CC(=O)c2cc(C(=O)NC3CCSC3=O)c(=O)n(-c3ccccc3)c2C1 (configuration not stated) 3.01% [at 23.6 µM]
N#Cc1ccccc1S(=O)(=O)N1CCOCC1 8.2%
Nc1ccccc1N=Cc1ccc(-c2cccc(Cl)c2)o1 8.41%
CCOC(=O)N1CCN(c2cc(N(C)CCO)c([N+](=O)[O-])c3nonc23)CC1 1.32%
COc1cccc2cc(-c3nc(-c4ccc(C)cc4)c(C)s3)c(=O)oc12 6.04%
CC(C)C[C@H](NC(=O)c1nc[nH]c1C(=O)N[C@@H](CC(C)C)C(=O)OC(C)(C)C)C(=O)OCc1ccccc1 -9.26%
CC(=O)c1ccc(NC(=O)COc2ccccc2-c2nc(C)no2)cc1 -1.56%
CCN(CC)S(=O)(=O)c1ccc2c(c1)C(=NNc1ccccc1)c1cc(S(=O)(=O)N(CC)CC)ccc1-2 -3.74%
Clc1cc2c(cc1/C=C/c1ccc3ccccc3n1)OCO2 9.14%
OC[C@H]1NC[C@H](O)[C@@H](O)[C@H]1O -7.1% [at 287 µM]
S=C(NCCc1ccccc1)N1CCn2cccc2C1c1ccncc1 (configuration not stated) 0.147%
CCN(CC)S(=O)(=O)c1ccc2c(c1)-c1cc(S(=O)(=O)N(CC)CC)ccc1C2=NNC(N)=S 4.6%
O=C(c1ccccc1)N1CCN(S(=O)(=O)c2ccccc2)CC1 12%
Cc1ccc(-c2nc3ncccn3c2Nc2ccc3c(c2)OCO3)o1 -5.26%
CN1CCN(S(=O)(=O)c2ccccc2)CC1 10.6%
O=C(O)c1cc(NCc2ccc3c(c2)OCO3)ccc1N1CCOCC1 1.85%
COc1cccc2cc(-c3nc(-c4ccccc4)c(C)s3)c(=O)oc12 6.7%
Cc1sc(-c2cc3cc(Cl)ccc3oc2=O)nc1-c1ccccc1 10.1%
COc1ccc(/C=C/c2nnc(NC(C)=O)s2)cc1 8.15%
O=S(=O)(c1ccc(-c2ccccc2)cc1)N1CCOCC1 11.5%
COc1ccc(-c2nnc(NC(=O)CSc3ccc(Cl)cc3)s2)cc1 6.4%
Clc1ccc(Nc2ncnc3ccc(Br)cc23)cc1 -6.43% [at 23.6 µM]
CC1S/C(=N\N=C\c2cccc([N+](=O)[O-])c2)N(C(C)(C)C)C1=O (configuration not stated) 0.894% [at 23.6 µM]
Nc1ccc(Cc2ccc(N)c(O)c2)cc1O -5.93%
O=C(c1cccc2ccccc12)N1CCN(S(=O)(=O)c2ccccc2)CC1 -3.25%
